Source: PubChem BioAssay (NCATS)
Values without a mark were called inactive. Inconclusive results are not listed. Where a call stands in place of a potency, no number is given. The source made the active and inactive calls. Unless noted, calls come from the whole dose curve; as a rule, active = well fitted curve in the direction sought with a large enough effect; inconclusive = small, poorly fitted or top-dose-only effect, or another doubt; inactive = no such curve, though single readings can be large; an effect the other way counts as inactive or inconclusive.

How the values were obtained:
[1] = target: Lysosomal acid glucosylceramidase (Homo sapiens) (UniProt P04062); assay: Glucocerebrosidase-p2 (AID 348; in the data active = potency below about 10 µM; note: potency is the fitted concentration of half-maximal effect); conditions: purified GBA, blue fluorogenic substrate, 40 min
Sequence of Lysosomal acid glucosylceramidase (Homo sapiens) (P04062 whole entry, looked up): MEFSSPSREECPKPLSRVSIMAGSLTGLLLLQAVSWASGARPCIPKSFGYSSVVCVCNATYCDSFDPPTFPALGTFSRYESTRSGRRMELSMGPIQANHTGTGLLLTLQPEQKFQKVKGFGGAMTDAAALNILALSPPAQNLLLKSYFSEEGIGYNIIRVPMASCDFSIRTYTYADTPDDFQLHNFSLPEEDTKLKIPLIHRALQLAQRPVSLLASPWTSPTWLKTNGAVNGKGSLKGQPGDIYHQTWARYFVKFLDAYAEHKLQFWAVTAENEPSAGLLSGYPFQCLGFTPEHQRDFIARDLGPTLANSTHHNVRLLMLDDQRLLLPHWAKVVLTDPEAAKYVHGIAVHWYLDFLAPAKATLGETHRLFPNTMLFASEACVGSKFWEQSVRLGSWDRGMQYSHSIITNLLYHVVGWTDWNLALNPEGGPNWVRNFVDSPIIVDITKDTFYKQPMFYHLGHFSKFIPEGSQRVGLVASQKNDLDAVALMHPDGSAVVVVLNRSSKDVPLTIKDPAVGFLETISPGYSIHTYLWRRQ
In short: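 Normal human glucocerebrosidase (0.2 nM) with blue fluorogenic substrate (80 uM final) in citrate/phosphate pH 5.9 with 10mM sodium taurocholate, 0.01% tween-20; 40 min RT, NaOH/glycine stop; fluorescence Ex 365/Em 440; AC50 from a titration from 0.6 nM upwards.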

[2] = AP1 Signaling Pathway (AID 357; active = well fitted curve in either direction with a large enough effect, not every such curve was filed as active;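 note: ME-180 reporter cells stimulated with EGF at its EC50 level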); conditions: ME-180 (cervical carcinoma) AP-1-bla reporter, EGF-induced, beta-lactamase ratio, 5 h; at 7.69 µM (top of the series) unless noted
In short: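 AP-1-bla ME-180 cells, Opti-MEM + 0.5% dialyzed FBS, plated overnight 37 °C. Cpd titration + EC50 EGF, 5 h 37 °C. CCF4 2.5 h RT; ex 405, em 460/530 ratio → %activity, AC50.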

[3] = target: Cytochrome P450 1A2 (Homo sapiens) (UniProt P05177); assay: p450-cyp1a2 (AID 410; calls by dose curve; note: potency is the fitted concentration of half-maximal effect)
Sequence of Cytochrome P450 1A2 (Homo sapiens) (P05177 whole entry, looked up): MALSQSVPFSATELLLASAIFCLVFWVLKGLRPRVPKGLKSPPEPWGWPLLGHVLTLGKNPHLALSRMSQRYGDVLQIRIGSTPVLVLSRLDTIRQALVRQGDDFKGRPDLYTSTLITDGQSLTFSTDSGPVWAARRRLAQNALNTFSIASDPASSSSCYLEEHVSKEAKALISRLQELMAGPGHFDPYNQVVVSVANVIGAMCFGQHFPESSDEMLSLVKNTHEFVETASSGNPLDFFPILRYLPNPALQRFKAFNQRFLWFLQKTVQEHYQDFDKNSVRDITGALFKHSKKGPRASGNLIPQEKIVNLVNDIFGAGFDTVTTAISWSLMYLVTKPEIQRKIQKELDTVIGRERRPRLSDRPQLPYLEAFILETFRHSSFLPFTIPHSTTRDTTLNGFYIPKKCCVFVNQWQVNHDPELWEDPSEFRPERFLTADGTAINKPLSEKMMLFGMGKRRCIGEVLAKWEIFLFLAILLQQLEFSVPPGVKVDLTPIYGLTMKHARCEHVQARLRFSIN
In short: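 20nM CYP1A2, 100uM Luciferin-ME (=Km), 100mM KPO4; cpd 10 min RT; +NADPH regen, 60 min RT; stop/detect 20 min; luminescence. Normalized to furafylline 57 uM = full inhibition.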

[4] = NFAT Signaling Pathway (AID 444; active = well fitted curve in either direction with a large enough effect, not every such curve was filed as active;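 note: carbachol stimulus at about its EC50 of 1 µM final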); conditions: Jurkat NFAT-bla M1, carbachol, beta-lactamase ratio, 5 h; at 7.69 µM (top of the series) unless noted
In short: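 Jurkat cells with NFAT-driven β-lactamase reporter and co-expressed M1 receptor, stimulated with carbachol (final 1 uM, ~EC50), compound titration, 5 h at 37 °C. CCF4 loaded 1 h at RT; 460/530 nm ratio gave %activity and AC50.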

[5] = Stat Signaling Pathway (AID 446; active = well fitted curve in either direction with a large enough effect, not every such curve was filed as active;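 note: ME-180 cervical cancer cells given 40 pM IL-6 alongside compound; SIE-controlled beta-lactamase reporter measured as 460/530 nm FRET emission ratio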)
In short: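 Emission at 460 and 530 nm (excitation 405 nm) reports SIE-controlled beta-lactamase in ME-180 cells. Cells received compound with 40 pM IL-6 for 5 hrs at 37 C; data scaled between 300 pM IL-6 and 125 nM JAK-inhibitor controls.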

[6] = target: Glucocorticoid receptor (Homo sapiens) (UniProt P04150); assay: GR-GFP Redistribution (AID 450;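 active = compounds whose dose series gives a full or clear partial fitted curve of increased nuclear translocation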; note: potency is the fitted concentration of half-maximal effect); conditions: U2OS GR-GFP nuclear translocation, laser cytometry, 2 h
Sequence of Glucocorticoid receptor (Homo sapiens) (P04150 whole entry, looked up, the tested form may be a part): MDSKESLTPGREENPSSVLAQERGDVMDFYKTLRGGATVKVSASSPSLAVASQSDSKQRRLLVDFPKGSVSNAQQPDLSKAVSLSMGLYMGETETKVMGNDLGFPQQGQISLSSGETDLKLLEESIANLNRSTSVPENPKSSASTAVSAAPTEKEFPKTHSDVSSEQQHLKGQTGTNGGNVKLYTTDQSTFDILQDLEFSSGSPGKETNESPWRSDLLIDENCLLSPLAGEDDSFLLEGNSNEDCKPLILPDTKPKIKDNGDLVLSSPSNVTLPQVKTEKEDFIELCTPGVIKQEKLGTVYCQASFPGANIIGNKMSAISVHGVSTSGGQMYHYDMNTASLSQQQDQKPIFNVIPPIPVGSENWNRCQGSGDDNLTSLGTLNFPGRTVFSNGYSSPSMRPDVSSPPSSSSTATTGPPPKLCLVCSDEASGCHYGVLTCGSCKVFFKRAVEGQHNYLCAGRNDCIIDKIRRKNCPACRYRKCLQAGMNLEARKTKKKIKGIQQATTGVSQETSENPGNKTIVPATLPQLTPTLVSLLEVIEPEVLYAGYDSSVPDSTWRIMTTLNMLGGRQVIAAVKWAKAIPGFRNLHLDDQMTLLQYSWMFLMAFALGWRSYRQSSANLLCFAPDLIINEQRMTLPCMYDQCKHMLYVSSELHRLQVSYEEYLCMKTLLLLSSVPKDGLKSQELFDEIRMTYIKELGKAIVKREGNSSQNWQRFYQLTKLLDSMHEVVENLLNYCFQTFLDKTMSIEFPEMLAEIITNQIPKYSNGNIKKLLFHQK

[7] = target: Glucocorticoid receptor (Homo sapiens) (UniProt P04150); assay: GR-EFC Redistribution (AID 451; calls by dose curve; note: potency is the fitted concentration of half-maximal effect); conditions: CHO-K1 GR-EFC translocation, beta-gal luminescence, 2 h
In short: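 CHO-K1 cells expressing nuclear EA and GR-ED fragments of b-gal; compounds titrated up to 46 uM final, 2 h at 37 C. GR nuclear translocation read as complemented b-gal luminescence after 1 h RT detection.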

[8] = target: Mitogen-activated protein kinase 10 (Mus musculus) (UniProt Q61831); assay: JNK3 AlphaScreen Assay (AID 530; active = well fitted curve in either direction with a large enough effect, not every such curve was filed as active;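 note: kinase came from lysate of stimulated human HepG2 cells; signal reports phosphorylation of biotinylated GST-cJun 1-79 at Ser73 with 10 µM ATP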)
In short: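 HepG2 lysate (IL-1b/TNFa pre-activated) + biotin-GST-cJun 1-79 + anti-pSer73 cJun; cpd titration, 15 min RT; ATP 10 uM start; Tris pH 7.6, MgCl2, DTT, vanadate; beads in EDTA buffer; AlphaScreen.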

[9] = target: 3',5'-cyclic-AMP phosphodiesterase 4B (Homo sapiens) (UniProt Q07343); assay: qHTS Assay for Inhibitors of PDE-IV (AID 607; active = well fitted activation curve with a large enough effect in the main read-out, with a control signal flat, not every such curve was filed as active)
Sequence of 3',5'-cyclic-AMP phosphodiesterase 4B (Homo sapiens) (Q07343 whole entry, looked up): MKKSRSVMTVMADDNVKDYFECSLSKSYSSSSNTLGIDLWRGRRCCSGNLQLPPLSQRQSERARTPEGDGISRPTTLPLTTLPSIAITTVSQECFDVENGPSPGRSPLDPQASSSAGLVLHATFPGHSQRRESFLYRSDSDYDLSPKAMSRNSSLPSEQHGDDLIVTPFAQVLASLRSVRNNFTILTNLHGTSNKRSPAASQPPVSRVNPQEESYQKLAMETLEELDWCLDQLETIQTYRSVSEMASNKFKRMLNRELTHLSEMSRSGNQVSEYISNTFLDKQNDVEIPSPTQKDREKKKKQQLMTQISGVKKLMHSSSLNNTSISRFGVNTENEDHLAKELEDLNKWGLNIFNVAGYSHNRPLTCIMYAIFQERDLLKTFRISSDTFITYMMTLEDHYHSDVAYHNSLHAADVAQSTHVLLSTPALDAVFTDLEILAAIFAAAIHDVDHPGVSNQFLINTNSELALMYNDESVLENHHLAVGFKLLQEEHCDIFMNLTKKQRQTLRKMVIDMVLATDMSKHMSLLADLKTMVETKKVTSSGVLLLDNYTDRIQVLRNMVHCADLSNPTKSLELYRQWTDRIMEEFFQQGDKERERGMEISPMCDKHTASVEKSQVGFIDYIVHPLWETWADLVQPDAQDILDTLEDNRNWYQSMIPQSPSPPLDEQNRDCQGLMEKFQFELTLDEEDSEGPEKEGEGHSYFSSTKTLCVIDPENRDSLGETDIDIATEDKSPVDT
In short: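 The readout is membrane depolarisation from a cAMP-sensing CNG channel, detected with a potential dye at ex 535/em 590. Cells were HEK293-derived (endogenous PDE-IV) at 1000 cells/well, titrated up to 22.9 uM final.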

[10] = target: Cytochrome P450 2C19 (Homo sapiens) (UniProt P33261); assay: qHTS Assay for Inhibitors and Substrates of Cytochrome P450 2C19 (AID 899); note: potency is the fitted concentration of half-maximal effect; nearly all actives have a fitted effect of over 60% in size
Sequence of Cytochrome P450 2C19 (Homo sapiens) (P33261 whole entry, looked up): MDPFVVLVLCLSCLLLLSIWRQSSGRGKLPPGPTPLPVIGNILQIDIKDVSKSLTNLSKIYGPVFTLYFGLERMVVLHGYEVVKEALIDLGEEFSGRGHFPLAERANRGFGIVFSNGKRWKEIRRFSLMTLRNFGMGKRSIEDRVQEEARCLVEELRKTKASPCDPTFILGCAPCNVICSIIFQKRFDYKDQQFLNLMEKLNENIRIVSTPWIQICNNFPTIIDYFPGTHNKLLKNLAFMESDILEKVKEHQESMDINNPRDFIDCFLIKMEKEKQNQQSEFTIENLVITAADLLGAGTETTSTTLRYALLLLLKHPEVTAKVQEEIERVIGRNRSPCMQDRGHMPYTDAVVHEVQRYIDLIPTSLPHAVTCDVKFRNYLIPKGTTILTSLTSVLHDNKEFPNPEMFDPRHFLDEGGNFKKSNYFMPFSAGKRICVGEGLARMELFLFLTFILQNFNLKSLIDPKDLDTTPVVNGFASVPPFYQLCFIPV
In short: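 Signal comes from luciferase acting on luciferin released by CYP2C19-mediated hydroxylation of Luciferin-H EGE, 10uM (KM). Assay mix: 5nM enzyme, 50mM KPO4; 60 min at 37C with NADPH regeneration. Data normalized against 57uM ketoconazole.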

[11] = target: Rap guanine nucleotide exchange factor 3 (Homo sapiens) (UniProt O95398); assay: Confirmatory qHTS for antagonist of cAMP-regulated guanine nucleotide exchange factor 3 (EPAC1) (AID 1645880); conditions: EPAC1 Rap1B-BODIPY-GDP exchange, fluorescence; activity, negative = inhibition: at 115 µM (top of the series); note: nearly all actives have a fitted effect of over 55% in size; note: potency is the fitted concentration of half-maximal effect
Sequence of Rap guanine nucleotide exchange factor 3 (Homo sapiens) (O95398 whole entry, looked up): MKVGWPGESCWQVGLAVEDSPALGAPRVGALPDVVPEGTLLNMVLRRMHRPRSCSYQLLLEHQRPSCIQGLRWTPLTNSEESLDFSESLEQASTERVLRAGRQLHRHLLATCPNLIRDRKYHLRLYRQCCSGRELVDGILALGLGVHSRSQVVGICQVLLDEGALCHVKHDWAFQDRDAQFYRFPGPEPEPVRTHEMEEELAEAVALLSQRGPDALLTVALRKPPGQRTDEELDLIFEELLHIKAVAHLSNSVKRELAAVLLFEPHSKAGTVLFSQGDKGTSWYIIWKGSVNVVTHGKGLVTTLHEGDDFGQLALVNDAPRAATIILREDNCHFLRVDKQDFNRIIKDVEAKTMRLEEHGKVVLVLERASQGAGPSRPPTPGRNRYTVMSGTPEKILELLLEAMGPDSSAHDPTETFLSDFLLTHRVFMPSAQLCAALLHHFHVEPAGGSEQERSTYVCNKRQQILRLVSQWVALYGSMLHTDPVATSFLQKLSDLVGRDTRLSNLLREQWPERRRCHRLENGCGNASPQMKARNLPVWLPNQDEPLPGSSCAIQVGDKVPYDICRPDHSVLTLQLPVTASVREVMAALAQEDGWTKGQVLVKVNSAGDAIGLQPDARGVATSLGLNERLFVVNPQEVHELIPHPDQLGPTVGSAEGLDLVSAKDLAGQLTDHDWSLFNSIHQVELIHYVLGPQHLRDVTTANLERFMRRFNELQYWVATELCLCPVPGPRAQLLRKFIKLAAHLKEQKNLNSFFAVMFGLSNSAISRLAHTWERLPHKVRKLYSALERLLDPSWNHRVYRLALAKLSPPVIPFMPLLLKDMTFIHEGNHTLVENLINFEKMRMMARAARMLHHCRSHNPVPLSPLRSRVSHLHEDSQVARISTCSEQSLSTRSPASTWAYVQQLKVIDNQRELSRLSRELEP
In short: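 Released BODIPY-GDP fluoresces less than Rap1-bound BODIPY-GDP; the signal is followed at 480/540 nm at 5-min intervals over 30 min, after 5 min at room temperature. Reactions contain 100 nM EPAC1, 250 nM RAP1B-BODIPY-GDP and 50 uM GDP; results are normalized to ATA and DMSO.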

[12] = target: Rap guanine nucleotide exchange factor 4 (Homo sapiens) (UniProt Q8WZA2); assay: Confirmatory qHTS for antagonist of cAMP-regulated guanine nucleotide exchange factor 4 (EPAC2) (AID 1645885); note: nearly all actives have a fitted effect of over 25% in size; note: potency is the fitted concentration of half-maximal effect
Sequence of Rap guanine nucleotide exchange factor 4 (Homo sapiens) (Q8WZA2 whole entry, looked up): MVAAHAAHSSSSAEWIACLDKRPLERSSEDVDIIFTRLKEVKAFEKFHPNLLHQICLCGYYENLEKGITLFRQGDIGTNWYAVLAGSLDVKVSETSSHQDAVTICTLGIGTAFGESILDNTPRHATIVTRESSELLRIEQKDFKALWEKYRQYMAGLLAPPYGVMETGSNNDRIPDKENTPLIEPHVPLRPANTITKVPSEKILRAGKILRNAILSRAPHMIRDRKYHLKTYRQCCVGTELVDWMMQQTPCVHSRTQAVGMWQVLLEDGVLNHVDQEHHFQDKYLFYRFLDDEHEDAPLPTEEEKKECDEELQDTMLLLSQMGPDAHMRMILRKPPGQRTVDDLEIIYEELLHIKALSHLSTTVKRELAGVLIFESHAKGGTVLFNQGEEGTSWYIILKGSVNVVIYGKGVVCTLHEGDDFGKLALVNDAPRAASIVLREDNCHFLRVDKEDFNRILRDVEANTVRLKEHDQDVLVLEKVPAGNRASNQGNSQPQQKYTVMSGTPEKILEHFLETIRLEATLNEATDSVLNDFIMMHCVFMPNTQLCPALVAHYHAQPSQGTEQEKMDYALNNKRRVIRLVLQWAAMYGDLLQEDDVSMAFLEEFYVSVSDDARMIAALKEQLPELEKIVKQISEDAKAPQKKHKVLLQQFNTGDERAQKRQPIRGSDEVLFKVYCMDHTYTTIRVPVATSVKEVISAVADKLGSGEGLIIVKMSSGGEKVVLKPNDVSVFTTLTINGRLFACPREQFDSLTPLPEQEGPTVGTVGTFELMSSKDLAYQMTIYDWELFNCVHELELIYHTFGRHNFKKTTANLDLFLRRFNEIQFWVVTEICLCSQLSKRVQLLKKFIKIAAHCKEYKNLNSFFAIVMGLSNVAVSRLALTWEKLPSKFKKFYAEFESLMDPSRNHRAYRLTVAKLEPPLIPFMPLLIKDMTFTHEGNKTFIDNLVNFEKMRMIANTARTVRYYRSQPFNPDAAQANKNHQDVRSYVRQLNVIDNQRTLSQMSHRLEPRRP

[13] = target: Rap guanine nucleotide exchange factor 3 (Homo sapiens) (UniProt O95398); assay: Counterscreen qHTS for antagonist of cAMP-regulated guanine nucleotide exchange factor 3 (EPAC1) (AID 1645888); note: potency is the fitted concentration of half-maximal effect
In short: (§1)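 Rap1B–BODIPY-GDP (250 nM) with 50 uM GDP; compounds pin-transferred to 9.74 nM–152 uM final (activator) or from 7.32 nM upwards (inhibitor). Fluorescence Ex/Em 480/540 nm read at 5 and 30 min, then after adding cAMP or buffer, at room temperature.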

[14] = target: Rap guanine nucleotide exchange factor 3 (Homo sapiens) (UniProt O95398); assay: Counterscreen qHTS for agonist of cAMP-regulated guanine nucleotide exchange factor 3 (EPAC1) (AID 1645889); note: nearly all actives have a fitted effect of over 40% in size; note: potency is the fitted concentration of half-maximal effect
In short: as §1

For `N=C(N)c1ccc(N=Nc2c(O)ccc3c2[nH]c2ccccc23)cc1`, the Potency [1] was > 11.4 µM, the activity change, negative = inhibition [2] was 13.5% and the Potency [3] was 1.58 µM (active). The activity change, negative = inhibition [4] was 8.15%, the outcome [5] was “inactive” and the Potency [6] was > 46 µM. The Potency [7] was > 9.22 µM, the activity change, negative = inhibition [8] was -6.35% [at 11.4 µM] and the Potency [9] was “inactive”. For the same molecule, the Potency [10] was 1.26 µM (active), the Potency [11] was 56.2 µM (active) and the Potency [12] was “inactive”. It also gave an activity change, negative = inhibition [13] of -5.36% [at 30.8 µM] and an activation [14] of 33.2% [at 30.8 µM].

In the case of `CCN1CCN(c2ccc(S(=O)(=O)N3CCCCC3)cc2NC(=O)c2cccc(OC(F)F)c2)CC1`, the Potency [11] is reported as “inactive”, the Potency [12] is reported as “inactive” and the Potency [13] is reported as “inactive”. The Potency [14] was “inactive”.

With `CCOC(=O)c1cc(C)sc1NC(=O)CSC1=NCCS1` the Potency [11] was “inactive”, the Potency [12] was “inactive” and the Potency [13] was “inactive”.

For `Cc1ccc(S(=O)(=O)/N=C2\C=C(NS(=O)(=O)c3ccccc3)C(=O)c3ccccc32)cc1`, the Potency [11] was 26.9 µM (active), the Potency [12] was 16.9 µM (active) and the Potency [13] was “inactive”. For the same molecule, the Potency [14] was “inactive”.

With `CCN(CC)c1ccc(C=C2SC(=S)NC2=O)cc1` the Potency [11] was “inactive”, the Potency [12] was 84.9 µM (active) and the Potency [13] was “inactive”.

For `CC(C)CC1=NN2C(=N)/C(=C\c3coc4ccccc4c3=O)C(=O)N=C2S1`, the Potency [11] was “inactive”, the Potency [12] was “inactive” and the activity change, negative = inhibition [13] was 51.1% [at 30.8 µM]. For the same molecule, the Potency [14] was 12.6 µM (active).

In the case of `COC(=O)c1ccc(Cn2nc(-c3cc(C)ccc3C)ccc2=O)cc1`, the Potency [11] is reported as “inactive”, the Potency [12] is reported as “inactive” and the Potency [13] is reported as “inactive”. For the same molecule, the Potency [14] was “inactive”.

In the case of `Cc1cccc(N2CCN(S(=O)(=O)c3ccc4c(c3)CCN4C(=O)CCC(=O)O)CC2C)c1` (stereo not drawn), the Potency [11] is reported as 47.8 µM (active), the Potency [12] is reported as “inactive” and the Potency [13] is reported as “inactive”. For the same molecule, the Potency [14] was “inactive”.

For `CCN1CCc2c(sc(NC(=O)Nc3ccc(Cl)c(Cl)c3)c2C(N)=O)C1`, the Potency [11] was “inactive”, the Potency [12] was 84.9 µM (active) and the Potency [13] was 100 µM (active). The Potency [14] was 112 µM (active).

In the case of `O=C(NCc1cccc(F)c1)c1cccc2c1C(=O)c1ccc(N3CCOCC3)cc1S2(=O)=O`, the Potency [11] is reported as “inactive”, the Potency [12] is reported as “inactive” and the Potency [13] is reported as “inactive”.

With `O=C1/C(=C\c2cc(Cl)c(O)c(Cl)c2)SC(=S)N1Cc1ccccc1` the Potency [11] was “inactive”, the Potency [12] was “inactive” and the Potency [13] was “inactive”.

With `O=C1C=C(c2c(O)ccc3ccccc23)c2ccccc2C1=O` the Potency [11] was 67.5 µM (active), the Potency [12] was 47.8 µM (active) and the Potency [13] was “inactive”. The Potency [14] was 35.5 µM (active).

For `COC(=O)c1sc(S(=O)(=O)N2CCCCC2C)c(C(=O)OC)c1C` (stereo not drawn), the Potency [11] was “inactive”, the Potency [12] was 53.6 µM (active) and the Potency [13] was “inactive”. The Potency [14] was “inactive”.
